Assay outcomes deposited in PubChem by National Center for Advancing Translational Sciences (NCATS).
Sampled rows, rich in hits. Any-hit rate of the full collection: about 1.7%.
IkB sig inh: suppresses IkB signaling in ABC-DLBCL reporter cells. ABC-DLBCL IkBa-CBG/CBR dual luciferase ratio, 4 h; response scale: scaled: untreated 0%, proteasome inhibitor 100%. hit rate 0.04% among 110,000. Potency, µM (titrated, usually from 57.1 µM); active = well fitted curve in the direction sought with a large enough effect in the signal ratio, not every such curve was filed as active; inconclusive = small, poorly fitted or top-dose-only effect, or a change in a side signal; the % refers to the signal ratio;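 also: the direction sought is a rising ratio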
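In this assay, an IκBα–CBG68 fusion accumulates when IKK-driven degradation is blocked; native CBR normalizes for cell number. OCI-Ly3 cells were treated 4 h with compound and doxycycline, then green and red light read after Chroma-Glo addition.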
p53ts 39C tox: cytotoxicity in p53ts cells at nonpermissive temperature; hit rate 1.5% among 130,000; Potency, µM (doses to about 46.1 µM), actives largely listed as cytotoxic; H1299-p53A138V viability at 39C, ATP luminescence, 24 h; also: nearly all actives have a fitted effect of over 55% in size
Imprint erasure: genomic imprint erasure induction; mouse ES Peg3-LacZ reporter, beta-gal luminescence, 40 h; hit rate 0.02% among 110,000; Potency, µM (highest dose often 60.7 µM), usual class: activators
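Imprint erasure is scored as LacZ activity from the silenced maternal Peg3 allele in feeder-free female ES cells cultured 40 h with LIF. Luminescence is normalized to in-plate negative controls and fitted to the Hill equation.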
p53ts 32C tox: p53ts cell cytotoxicity, permissive temperature; H1299-p53A138V at 32C, ATP luminescence viability, 24 h; Potency, µM (top dose mostly 46.1 µM), usual class: cytotoxic; hit rate 0.93% among 130,000; also: nearly all actives have a fitted effect of over 55% in size
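ATP-content luminescence (ATPlite) read-out after 24 h compound exposure at 32C in H1299-p53A138V cells (600/well). Tested up to 46 uM. Normalized to DMSO (0%) and 100 uM tamoxifen (100% killing); Hill-fit AC50.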
Each line names hits and unclear results; the compound was inactive in the other large screens; ! = repeats disagree. Unless noted, calls follow the shape of the dose curve; as a rule, active = well fitted curve in the direction sought with a large enough effect; inconclusive = small, poorly fitted or top-dose-only effect, or another doubt; inactive = no such curve, though single readings can be large; an effect the other way counts as inactive or inconclusive.

COc1cc(C2CC(=O)Oc3cc(C)c(Cl)cc32)cc(OC)c1OC (centres undefined)	none (no result: IkB sig inh, p53ts 39C tox, p53ts 32C tox)
CCN(CC)CCOC(=O)c1ccc(NC(=O)c2cc3c(s2)-c2ccccc2OC3)cc1	IkB sig inh inconclusive, p53ts 39C tox 16µM, p53ts 32C tox inconclusive
COc1ccc2[nH]cc(CCNC(=O)Nc3cc(C)cc(C)c3)c2c1	p53ts 39C tox 12.6µM, Imprint erasure inconclusive
CC(C)(C)C(=O)NCCc1nc2ccccc2n1CCCCOc1ccc(Cl)cc1	IkB sig inh inconclusive, p53ts 39C tox 31.6µM
CC(C)(C)CC(C)(C)c1ccc(O)c(Cc2ccc(Cl)cc2Cl)c1	p53ts 39C tox 25.1µM, p53ts 32C tox inconclusive (no result: IkB sig inh)
O=c1c2c(nc3cc(-c4ccc(F)cc4)[nH]n13)CCCC2	IkB sig inh inconclusive, p53ts 39C tox 10µM, p53ts 32C tox 13µM
Cc1ccccc1Nc1c(-c2ccc(N3CCOCC3)cc2)nc2ccc(Cl)cn12	IkB sig inh inconclusive, p53ts 39C tox 10µM, p53ts 32C tox inconclusive
CCOC(=O)c1c(S(=O)(=O)N2CCC(C(=O)Nc3ncccc3C)CC2)c(C)n(C)c1C	none
CC/C(=C(/c1ccccc1)c1ccc(OCCN(C)C)cc1)c1ccccc1	none (no result: IkB sig inh, p53ts 39C tox, p53ts 32C tox)
Cc1[nH]c2ccccc2c1SCC(=O)N1CCOCC1	p53ts 39C tox 13µM
O=C(O)CCC(=O)c1ccc2c(c1)OCCCO2	none
O=C(COc1ccc2c(c1)CCC2)N1CCc2ccccc21	IkB sig inh inconclusive, p53ts 39C tox inconclusive, p53ts 32C tox 12.6µM
O=C(CCc1ccccc1)Nc1ccc(NC(=O)c2ccco2)cc1	none
O=C(Nc1cccc(C(=O)OCc2cc(=O)n3nc(C4CC4)sc3n2)c1)c1ccc(F)cc1	IkB sig inh inconclusive
CCOc1ccc(N/C=C/C(=O)c2ccccc2)c([N+](=O)[O-])c1	p53ts 39C tox 5.6µM (no result: IkB sig inh, Imprint erasure, p53ts 32C tox)
CC(=O)C(C(C)=O)c1c(Cl)c(O)c(O)c2c(C(=O)c3ccccc3)coc12	IkB sig inh inconclusive, p53ts 39C tox inconclusive, p53ts 32C tox 12.6µM
CCC(=O)Nc1ccc(NC(=O)c2ccco2)cc1	p53ts 39C tox 10µM, p53ts 32C tox 12.6µM
Cc1cc(Nc2ccc(N=Nc3ccc(O)c4ncccc34)cc2)nc(C)n1	none
Oc1cccc(-c2nc3ccccc3s2)c1	p53ts 39C tox 10µM, p53ts 32C tox 7.9µM
CSc1ccc(CCNC(=O)c2ccc3c(c2)nc2n3CCCCC2)cc1	IkB sig inh inconclusive
Cc1ccc2nc(N3CCC(C(=O)N4CCN(c5cccc(Cl)c5)CC4)CC3)[nH]c2c1	IkB sig inh inconclusive
O=C(CC12CC3CC(CC(C3)C1)C2)NC(=S)N1CCCCC1	none (no result: IkB sig inh, Imprint erasure, p53ts 32C tox)
CCOC(=O)c1sc(NC(=O)c2ccc(Cl)s2)cc1C	p53ts 32C tox inconclusive
CCOC(=O)c1sc(NC(=O)C2CC2)cc1C	p53ts 39C tox 13µM, p53ts 32C tox 13µM
Cc1ccc(C(=O)COC(=O)c2cccs2)cc1	p53ts 32C tox 20µM (no result: IkB sig inh, Imprint erasure)
COc1cccc(C(=O)Nc2ccccc2C(=O)OCc2cc(=O)n3c(C)csc3n2)c1	none
CC(C)C(=O)Nc1cccc(NC(=O)c2cc3ccccc3o2)c1	IkB sig inh inconclusive, p53ts 39C tox inconclusive, p53ts 32C tox inconclusive
COc1ccc(N=[N+]([O-])c2ccc(OC)cc2)cc1	IkB sig inh inconclusive, p53ts 39C tox 15.8µM
CCOC(=O)c1ccc(NC(=O)c2cc(=O)c3ccc(C)c(C)c3o2)cc1	p53ts 39C tox 20µM, p53ts 32C tox inconclusive
CCOc1ccc2nc(C)cc(Nc3ccccc3OCC)c2c1	p53ts 39C tox 7.94µM
CC(C)(C)c1ccc(C2Sc3ccccc3NC3=C2C(=O)c2ccccc23)cc1 (centres undefined)	IkB sig inh inconclusive
CCCCS(=O)(=O)/C=C\C1C2C=CC(C2)C1S(=O)(=O)CCCC (centres undefined)	none
CCn1c(=O)n(CC)c2cc(N3CCCC3)c(NC(=O)Nc3cc(C)cc(C)c3)cc21	IkB sig inh inconclusive, p53ts 39C tox 13µM, p53ts 32C tox inconclusive
N#Cc1c(C(F)(F)F)cc(-c2cccs2)nc1SCC(=O)Nc1cccc(Cl)c1	none
CCc1cccc(NC(=O)Cn2c(=O)n(CCC(=O)NCc3ccccc3Cl)c(=O)c3sccc32)c1	IkB sig inh inconclusive, p53ts 39C tox 13µM, p53ts 32C tox inconclusive
COc1ccccc1CNC(=O)CC(c1ccc(F)cc1)N1Cc2ccccc2C1=O (centres undefined)	none
CCCCn1c(NC(=O)c2ccc(F)cc2)c(C#N)c2nc3ccccc3nc21	IkB sig inh inconclusive
COc1cccc(-n2c(=O)c3sc4ccccc4c3n(CC(=O)Nc3ccccc3OC)c2=O)c1	p53ts 39C tox 10µM
O=C(O)c1cc(C(=O)O)nc(C(=O)O)c1	none
COc1ccccc1CNc1cc(-c2ccccc2C)ncn1	p53ts 32C tox inconclusive
O=C(Cn1ncc2c3ccccc3n(Cc3ccccc3)c2c1=O)NCCc1ccc(Cl)cc1	p53ts 39C tox 12.6µM
CCOC(=O)c1c(C)oc2c1c(C(c1cccnc1)N1CCN(C)CC1)c(O)c1ccccc12 (centres undefined)	IkB sig inh inconclusive
COc1ccc(NCc2cc3cc4c(cc3n(CC(=O)Nc3ccc(C)cc3)c2=O)OCO4)cc1	none
Cc1ccc(O)c(NC(=O)c2noc3c2CCCCC3)c1	p53ts 39C tox inconclusive, p53ts 32C tox 13µM
COc1ccccc1CNc1cc(-c2ccccc2OC)ncn1	p53ts 39C tox inconclusive, p53ts 32C tox 13µM
CCOC(=O)Cc1ccc(NC(=O)Nc2nnc(N3CCCCC3C)s2)cc1 (centres undefined)	IkB sig inh inconclusive
COc1ccccc1-c1nc(Nc2ccncc2)c2ccccc2n1	Imprint erasure inconclusive
CCCCCCCC[N+](CCCCCCCC)(CCCCCCCC)CCCCCCCC	IkB sig inh inconclusive, p53ts 39C tox 16µM, p53ts 32C tox inconclusive
CCCCc1ccc(-c2ccc(C)cc2O)nc1	p53ts 39C tox inconclusive, p53ts 32C tox 13µM
Cc1ccccc1CCNC(=O)c1ccc2c(c1)nc1n2CCCCC1	IkB sig inh inconclusive, p53ts 39C tox 1µM, p53ts 32C tox 1.58µM
Nc1ccc(-c2cnc(-c3ccc(N)cc3)nc2)cc1	IkB sig inh inconclusive, p53ts 39C tox 10µM, p53ts 32C tox 10µM
O=c1cc(-c2cccc(O)c2)oc2cccc(O)c12	none (no result: IkB sig inh)
Cn1c(=O)[nH]c2cc(-c3noc(-c4ccc(C#N)cc4)n3)ccc21	none
NC(=O)Nc1nc2ccccc2[nH]1	none
CCc1ccc(NC(=O)Cn2c(=O)n(-c3ccccc3)c(=O)c3ccc(C(=O)NCc4ccc5c(c4)OCO5)cc32)cc1	p53ts 39C tox 15.8µM
CN[C@@H]1NC(=O)c2ccccc2N1Cc1ccc(F)cc1	none
O=C(O)c1cc(/C=N\O)ccc1OCc1ccccc1	IkB sig inh inconclusive
